Shown are actives, neighbours in structure and some others; about 2.3% of the full set was active somewhere.
697 NFkB inh = lowers PMA/ionomycin-induced NF-kB signal in 697 B cells; 697 B-cell NF-kB luciferase reporter, 16 h; AID 435022; hit rate 0.33% among 330,000; inhibition, % at 4 µM; in the data active = inhibition above about 35%
Shn3 inh set2 = reduces Shn3 3'UTR luciferase signal in osteoblasts | Clone20 osteoblast Shn3 3'UTR firefly luciferase, 24 h | inhibition, % at 12.5 µM | hit rate 0.52% among 360,000 | AID 588674;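 active = mean inhibition of at least 75% with every replicate also reaching 75%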;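 also: 0% = median of neutral control wells and 100% = pilot-screen positive control compound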
MITF TRPM1 inh = inhibitors of MITF-driven TRPM1 promoter in melanoma cells; hit rate 0.83% among 330,000; AID 488899; SK-MEL-5 TRPM1 promoter luciferase, 24 h; inhibition, % at 12.5 µM;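 active = mean inhibition across replicates of 60% or more, whatever share of single replicates reaches that level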
Gli-Sufu antag = antagonists of Gli-Sufu signaling; Sufu-KO-LIGHT fibroblasts, Gli luciferase reporter luminescence; inhibition, % at 5 µM; hit rate 0.74% among 340,000; AID 588413;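 active = inhibition above about 55%, limit read from the data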;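 also: 0% = DMSO-treated cells and 100% = wells with medium but no cells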
Jurkat NFkB inh = lowers PMA/ionomycin-induced NF-kB signal in Jurkat cells. PMA/ionomycin-induced NF-kB luciferase reporter, luminescence. inhibition, % at 4 µM. hit rate 0.53% among 330,000; in the data active = inhibition above about 50%
EBV LMP1 NFkB = reduces LMP1-driven NF-kappaB luciferase signal; LMP1-induced NF-kappaB luciferase reporter cells, luminescence; hit rate 0.69% among 350,000; inhibition, % at 12.5 µM; AID 504558; in the data active = inhibition above about 41%;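 also: 0% = neutral control wells and 100% = reference inhibitor control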
697 NFkB conf = lowers PMA/ionomycin-induced NF-kB signal in 697 B cells. shares compounds with 697 NFkB inh. 697 B-cell NF-kB luciferase, 16 h. inhibition, % at 4 µM. hit rate 35% among 2,000; in the data active = inhibition mostly above about 28%, no sharp cut-off; inactive = mostly below about 22%
Starred values were filed as active, the others as inactive; i = inactive; ? = inconclusive; . = no result shown.

SMILES | 697 NFkB inh | Shn3 inh set2 | MITF TRPM1 inh | Gli-Sufu antag | Jurkat NFkB inh | EBV LMP1 NFkB | 697 NFkB conf
CC(C)C(=O)c1cn(CC(=O)NCc2ccco2)c2ccccc12 | -30 | -16 | -19 | -23 | -30 | -2 | .
COc1ccc(C(=O)Nc2cc(C)nn2-c2cccc(F)c2)cc1 | 14 | -3 | 5 | 26 | -7 | -2 | .
COc1cc2c(cc1NC(=O)c1ccc(C(C)(C)C)cc1)CCCC2 | i | 6 | 2 | 8 | -61 | -16 | -486
COc1cc(C2C(C#N)=C(N)Oc3cc(O)ccc32)cc2c1OCO2 (stereo not drawn) | 9 | -13 | 6 | 7 | 15 | -3 | .
COc1ccc(-c2oc3ncnc(NCCCN4CCOCC4)c3c2-c2ccc(OC)cc2)cc1 | 2 | 15 | -1 | 5 | 10 | 35 | .
CCOC(=O)c1cn[nH]c1NC(=S)Nc1ccc(OC)cc1 | -371 | . | -11 | -93 | -128 | 15 | -199
CC1CCCN(C(=O)C(=O)Nc2ccc3nc4n(c(=O)c3c2)CCCCC4)C1 (stereo not drawn) | -21 | -6 | . | -4 | -31 | 1 | .
Cc1ccc(-n2nnc3c(SCC(=O)NCc4ccco4)ncnc32)cc1 | 13 | -45 | 11 | 9 | 3 | -3 | .
O=C(O)c1cccc(Nc2ncnc3sccc23)c1 | 52* | -17 | 8 | 3 | -17 | 3 | 0
CCOc1ccc(CCNC(=O)Cn2nc(C)c3c(C)n(-c4ccccc4)nc3c2=O)cc1 | 17 | 18 | 17 | -7 | 11 | -6 | .
CC(=O)c1cccc(NC(=O)c2cc(-c3cccs3)on2)c1 | 1 | -63 | -35 | -13 | -79 | -10 | .
COC(=O)C1CCN(C(=O)c2oc3c(Cl)cc(C)cc3c2C)CC1 | -265 | -118 | -38 | -103 | -99 | 2 | -282
O=C1N/C(=C\c2ccc(O)cc2)C(=O)c2ccccc21 | 45* | -37 | 40 | 4 | 6 | 11 | 6
Cc1nc2cc(-c3cccc(F)c3)nn2c(C)c1CCC(=O)N1CCN(c2ccccn2)CC1 | 48* | 14 | 27 | 6 | 16 | 4 | 28
Cc1nnc2ccc(-c3cccc(NS(=O)(=O)c4cc(F)ccc4F)c3)nn12 | 38* | -6 | -4 | 14 | -12 | 16 | -1
COC(=O)CSc1ncnc2scc(-c3ccccc3)c12 | 5 | 10 | 10 | -8 | -1 | 3 | .
COc1ccccc1NC(=O)N1CCc2c([nH]c3ccccc23)C1C(F)(F)F (stereo not drawn) | 35* | 5 | -16 | 2 | 13 | 3 | 8
Cc1ccc(O)c(-c2cc(C(F)(F)F)[nH]n2)c1 | 40* | -9 | -9 | 5 | 10 | 1 | 22
Cc1ccc(NC(=O)C2CCC(CNc3c(N4CCC(C)CC4)c(=O)c3=O)CC2)cc1F (stereo not drawn) | 47* | 9 | -5 | 30 | 32 | 33 | 33*
COc1ccc(C(=O)N/N=C/c2sc(N3CCOCC3)nc2-c2ccccc2)cc1OC | 41* | -23 | -28 | -3 | 2 | 0 | 32*
CCOC(=O)CNC(=O)CSc1nnc(NC(=O)c2ccc(C)cc2)s1 | 43* | 34 | 42 | 14 | 35 | 55* | 33*
Cc1cc(NCc2ccccc2)n2ncc(-c3ccccc3)c2n1 | i | -29 | -99 | -76 | -135 | -141 | -397
O=C(NCCCN1CCOCC1)C(=O)N/N=C/c1cccc2ccccc12 | 40* | 6 | 10 | 4 | -7 | 0 | 38*
COC(=O)c1c(NC(=O)c2cccc([N+](=O)[O-])c2)sc(C(N)=O)c1C | 39* | 9 | 14 | -16 | 16 | -28 | 50*
CCc1noc(C)c1C(=O)N1CCN(c2cccc(C)c2C)CC1 | -10 | 4 | -2 | 6 | 0 | 0 | .
SMILES | 697 NFkB inh | Shn3 inh set2 | MITF TRPM1 inh | Gli-Sufu antag | Jurkat NFkB inh | EBV LMP1 NFkB | 697 NFkB conf
COc1ccc(OC)c(CCNC(=O)C(C)n2nc(C)c3c(C)n(-c4ccc(C)cc4)nc3c2=O)c1 (stereo not drawn) | 40* | 76 | 15 | 12 | 49 | 12 | 87*
O=C(Nc1cc(C(=O)N2CCCC2)ccc1N1CCCC1)c1ccccc1F | 44* | 16 | 27 | 4 | 11 | 51* | -5
COc1ccccc1C(=O)NC(=S)Nc1cccnc1Cl | -250 | -19 | -38 | -52 | -125 | 28 | -332
Clc1ccc(CNCC2CCCO2)c(Cl)c1 (stereo not drawn) | 8 | -17 | . | 6 | 3 | . | .
CC1(C)CC2CC(C)(CN2S(=O)(=O)c2ccc(C(=O)Nc3ccc(S(=O)(=O)N4CCOCC4)cc3)cc2)C1 (stereo not drawn) | 54* | 79 | 12 | . | 34 | -5 | 35*
O=C(Nc1nc2ccc(F)cc2s1)C1=COCCO1 | -250 | -23 | 19 | -73 | -100 | 51* | -76
N#CCCn1cc(C(=O)Nc2ccc(C(=O)O)cc2)c(-c2cccc(Br)c2)n1 | -3 | 15 | 5 | -23 | 1 | 7 | .
C/C(=N\Nc1nncc2ccccc12)c1ccc(O)cc1 | -298 | -40 | -4 | -48 | -133 | -12 | -154
CCCCn1cnc2c(SCc3ccccn3)nc(N)nc21 | . | 11 | -7 | -3 | . | 12 | .
CC(=O)N1CCCc2cc(S(=O)(=O)NCCC3=CCCCC3)ccc21 | 15 | 25 | 31 | 20 | 18 | -7 | .
COc1ccc(OCc2cccc(C(=O)Nc3cc(C)on3)c2)cc1 | 91* | 14 | ? | -136 | 11 | 81* | 77*
O=C(c1ccccc1)N1CCN(Cc2ccccc2)CC1 | -12 | -15 | -7 | 4 | -2 | 8 | .
C#CC(CC)(CC)NC(=O)c1cc(S(=O)(=O)N2CCCCC2)ccc1N1CCOCC1 | 7 | 17 | -1 | -3 | 4 | 0 | .
Cc1ccc(S(=O)(=O)N/N=C/c2c(F)cccc2Cl)cc1 | 4 | -14 | 13 | -5 | 0 | -2 | .
O=C(NC1CCN(S(=O)(=O)c2ccccc2F)CC1)c1ccco1 | -4 | -7 | 10 | -19 | -18 | -7 | .
O=C(NC(Cc1c[nH]c2ccccc12)C(=O)Nc1ccc(OC(F)(F)F)cc1)c1cccs1 (stereo not drawn) | i | 16 | 6 | 8 | -65 | 15 | 8
CC(C)C(c1nnnn1Cc1ccccc1)N(Cc1ccco1)Cc1cccs1 (stereo not drawn) | 35* | 29 | 4 | -6 | -3 | -7 | 28*
Cc1c(CC(=O)NCCCC(=O)O)c(=O)oc2cc3c(cc12)CCC(C)(C)O3 | 52* | 19 | 51 | 3 | -2 | 11 | 51*
COCCn1cc(C(=O)N2CCCC(C)C2)c2c3ccccc3n(C)c2c1=O (stereo not drawn) | 6 | 10 | -1 | 8 | -4 | -14 | .

Compound activity from PubChem BioAssay.
